Among all 4,100 compounds or so, about 1,600 (39%) were called active. About 25% were inconclusive and are not listed. The call rests on the fitted dose curve; in most records, active means well fitted inhibition curve with a large enough effect; inconclusive means small, poorly fitted or top-dose-only effect; inactive means no such curve, though single readings can be large or run the other way. Some of the results follow.
Assay: qHTS Validation assay for Inhibitors of Plasmodium falciparum Dd2 growth in vitro; further: nearly all actives have a fitted effect of over 70% in size
Settings: P. falciparum Dd2 in RBCs, SYBR Green growth, 72 h; series mostly up to 28.7 µM; activity change, negative = inhibition: at the top concentration
Procedure, shortened: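 P. falciparum Dd2-infected red blood cells (2.5% hematocrit, 0.3% parasitemia) grown 72 h at 37 °C under 5% O2 with compounds in a titration, 29 uM to 0.5 nM final. Growth read as SYBR Green-1 fluorescence after ~16 h lysis; artesunate 300 nM as positive control.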
On the % scale 0 is the no-effect control and ±100 the full control effect; potency means the concentration at half of the fitted maximal effect.

Activity change, negative = inhibition, inactive:
COCCN1CCCCCC(O)c2cc(C(=O)NCCc3ccccc3)ccc21 (configuration not stated) -13.9%
CCOC(=O)c1cn(CC)c2c(ccc3ccccc32)c1=O 20.8%
O=C(Nc1ccc(S(=O)(=O)NC2=NCCCCC2)cc1)c1ccco1 32.7%
Cc1ccc(-c2cc3c(=O)n(CCNC(=O)c4ccc[nH]c4=O)ccn3n2)cc1C -19.5%
Cc1cc(C)n(CC(=O)N[C@@H]2CN(Cc3cccnc3)C[C@H]2CN(C)C)n1 8.7%
Cc1ccc(NC(=O)CSc2nc(-c3ccco3)cc(C(F)(F)F)n2)c(C)c1 -29%
CCCC1=[N+](CC)CCn2c(C)ccc21 -15.7%
O=C(COC(=O)c1ccc(-n2cnnn2)cc1)c1ccc(Br)cc1 22.8%
CCCN(CCC)CCCNC(=S)Nc1ccc2nc(N3CCCC3)cc(C)c2c1 -17.7%
COC(=O)c1c(NC(=O)/C(C#N)=C/c2ccccc2)sc2c1C(C(=O)OC)CC2 (configuration not stated) -16.9%
CCN(CC)CCCNC(=O)C1CCN(S(=O)(=O)CC)CC1 9.31%
O=C(c1[nH]nc2c1COc1ccccc1-2)N1CCC(Cc2nncn2CC2CC2)CC1 -3.31%
CC(=O)Nc1ccc(/C(C)=N\NC(=O)c2ccc(-c3ccccc3)cc2)cc1 18.3%
CCN(CC)CCNC(=O)C1CCCN(S(=O)(=O)c2ccccc2)CCC(=O)NCC1 (configuration not stated) 5.63%
COc1ccc(C(=O)N2CCC(Cc3nc(-c4ccccc4)n[nH]3)CC2)cc1OC -19%
Cc1noc(C)c1NC(=O)N1CCC(c2n[nH]c(=O)n2-c2ccccc2)CC1 21.1%
COc1ccc(C2Cn3nnc(C(=O)NCc4ccc(F)cc4Cl)c3CO2)cc1 (configuration not stated) -9.54%
O=C(Nc1cccc(C(F)(F)F)c1)O[C@@H]1CO[C@H]2[C@@H]1OC[C@@H]2NS(=O)(=O)c1cccs1 12.6%
CCOc1ccc(C(=O)Nc2cccc(NC(=O)c3ccc(C(C)(C)C)cc3)c2)cc1Br 1.12%
Cc1cccc(NC(=O)CCN2CCN(c3ccccc3F)CC2)c1 18.2%
O=C(Nc1ccncc1)C1c2ccccc2Oc2ccccc21 -9.75%
COc1ccc2[nH]c3c(c2c1)CCNC31CCN(C(=O)C(C)(C)C)CC1 4.8%
O=C(c1cccc2[nH]ccc12)N1CCCC(n2cc(-c3nc(C4CC4)no3)nn2)C1 (configuration not stated) 21.1%
COc1ccc(C(=O)NCCn2ccn3nc(-c4cc(C)ccc4C)cc3c2=O)cc1OC -17.3%
CC(C)c1noc(-c2cccn3c(CNC(=O)c4ccc(F)cc4Cl)nnc23)n1 -11.9%
COc1nc2c(cc1CNC(=O)C(C)(C)OC)C(=O)N(CCc1ccccn1)C2 42.1%
CCOc1ccc(CC(=O)N2CCC[C@H]2c2nc(-c3ccc(C)cc3)no2)cc1 22.8%
O=c1n(-c2ccc(Cl)cc2)nc2n1CCN(Cc1cccc3ccccc13)C2 33.4%
COc1cccc(CN2CCc3nc(N4CCOCC4)[nH]c(=O)c3CC2)c1OC 1.69%
N#Cc1cccc(-c2cn3c(n2)N(C(=O)CC2CCCC2)CCC3)c1 -24.1%
Cc1cccc(Cn2nnc3c2C(=O)c2ccccc2C3=O)c1 -9.79%
CCc1noc(-c2ccn3c(CNC(=O)Cc4cccc(F)c4)nnc3c2)n1 -18.4%
CC(C)NC(=O)N1CCCC(Cn2c(C3CC3)nc3cccnc32)C1 (configuration not stated) 6.13%
CC1=C[C@@H](CNS(C)(=O)=O)[C@H](C(C)C)C[C@H]1Cc1nnc(-c2ccccc2F)o1 18.4% [at 43.1 µM]
CCN1CCN(c2nc3c(s2)CN(C(=O)Cc2cccnc2)CC3)CC1 29.4%
O=C(NCc1ccc(C(F)(F)F)cc1F)[C@H]1CCC[C@@H](O)C1 21.3%
Nc1nc(C2CC(NC(=O)c3csc4c3CCCC4)C2)cc(=O)[nH]1 (configuration not stated) 19.5%
Cc1cc2nn(-c3ccc(F)cc3)nc2cc1N 2.12%
Cc1nn(C)c2nc(-c3ccccn3)nc(N3CCC4(CC3)COC(=O)O4)c12 32.9%
CC1Oc2ccc(NC(=O)c3ccc(Cl)c(Cl)c3)cc2CN(Cc2ccccc2F)C1=O (configuration not stated) -1.4%
COc1ccccc1C(=O)N1CC(CNC(=O)C2CC2)C2(C1)CN(c1ccccc1)C2 (configuration not stated) 8.56% [at 43.1 µM]
Cc1nc(-c2c3n(c(=O)n(Cc4ccc(OC(F)(F)F)cc4)c2=O)CCCC3)no1 -13.9%
Cc1c(Cl)cccc1NC(=O)CCCn1nc(C)c2sc3ccccc3c2c1=O 12%
Cc1nc(N2CCN(C)CC2)c2c3c(sc2n1)CCCC3 63.3%
CCN(Cc1nc2ccccc2n1C)c1ccccc1 6.82%
O=C(c1ccc(F)c(F)c1)N1CCC2(CC1)N(c1ccccc1)C(=O)CS2(=O)=O 8.69%
Cc1ccc(N(CC(=O)Nc2cccc(Cl)c2)S(=O)(=O)c2cccs2)cc1 29.6%
CC(=O)N1C[C@@H]2CCCN3CCC[C@@H]([C@H]23)[C@H]1CCCC(=O)Nc1ccccc1 -1.67%
COc1ccc(S(=O)(=O)N2CCC(Oc3ncccc3C(=O)N3CCOCC3)C2)cc1 (configuration not stated) 17.3%

Potency, active:
COc1cc(C(=O)Nc2ccc3nc(N4CCN(C)CC4)cc(C)c3c2)cc(OC)c1OC 3.35 µM
O=c1c2c([nH]c3ccc(Br)cc13)CCCC2 6.68 µM
Cc1c(O)c(CN2CCCCC2)cc2c1oc(=O)c1ccccc12 0.75 µM
CC(=O)N1CCc2cc(Br)cc(S(=O)(=O)N3CCCCCC3)c21 5.31 µM
Cc1ccnc2nc(C(=O)Nc3cc(Cl)ccc3N3CCOCC3)nn12 4.73 µM
COc1ccc(CNC(=O)C2CCN(c3nc(-c4ccccc4)nc4c3CCC4)CC2)cc1 7.5 µM
CC(C)c1nc2c(c(-c3ccc(O)cc3)n1)CCN(Cc1ccc(C(F)(F)F)cc1)CC2 5.31 µM
CC(=O)Nc1ccc(CN2CCc3nc(C(C)C)nc(-c4ccc(Cl)cc4)c3CC2)cc1 2.66 µM
CC(C(=O)NC1CCCC1)N1CCN(S(=O)(=O)c2ccc(C(C)(C)C)cc2)CC1 (configuration not stated) 8.41 µM
CCn1ccc2ccc(CN3CCCC(O)(CN4CCCC4)C3)cc21 (configuration not stated) 7.5 µM
Cc1nc(CN2C(=O)OC3(CCN(C(=O)c4ccc(Oc5ccccc5)cc4)CC3)C2(C)c2ccccc2)cs1 (configuration not stated) 13.3 µM
COc1ccc(OC)c(S(=O)(=O)Nc2ccc(O)c3ccccc23)c1 8.41 µM
CCc1ccc(S(=O)(=O)c2nnn3c2nc(Nc2ccc(F)cc2)c2cc(Cl)ccc23)cc1 2.11 µM
CCOC(=O)C1CCN(C(=O)c2cc3c(n2C)CCN(Cc2ccccc2)C3)CC1 10.6 µM
CCN1CCN(Cc2c(O)ccc3c(=O)c(Oc4ccccc4Cl)c(C(F)(F)F)oc23)CC1 0.596 µM
COc1ccc(C(=O)Nc2nc3c(s2)C[C@@H]2[C@](C)(CO)[C@H](O)CC[C@@]2(C)[C@@H]3CC(=O)NCc2ccco2)cc1 2.66 µM
C#CCN(C)C(=O)C[C@@H]1c2nc(NC(=O)c3ccc(OC)cc3)sc2C[C@@H]2[C@](C)(CO)[C@H](O)CC[C@]21C 2.66 µM
CCOC(=O)c1[nH]c(C)c(CCC(=O)N2CCN(c3cc(Cl)ccc3C)CC2)c1C 1.19 µM
O=C(Nc1ccccc1C(F)(F)F)c1cc(-c2ccccc2O)on1 2.99 µM
N#Cc1c(N2CCN(c3ccc(F)cc3)CC2)nc(N)c2c(N)nc3c(c12)CC(=O)N3C1CC1 0.668 µM
CC(C)N1C(=S)N(Cc2ccco2)C(=O)C1CC(=O)Nc1ccccc1 (configuration not stated) 1.68 µM
CCN(CC)CCC(c1ccc(OC)cc1)c1c(O)cc(OC)cc1OC (configuration not stated) 6.68 µM
COc1ccc2nc(N(Cc3cccnc3)C(=O)CCc3ccccc3)sc2c1 6.68 µM
CN1CCC(NCCC(c2ccc(F)cc2)c2ccc(Cl)cc2)CC1 (configuration not stated) 4.22 µM
Oc1ccc(-c2nc(C3CC3)nc3c2CN(CC2CCCCC2)CC3)cc1 6.68 µM
CC(=O)C1=C(c2ccc(Cl)c(Cl)c2)N(C(C)=O)n2cnnc2S1 3.76 µM
O=C(Nc1ccc(Cl)cc1)N1CCC2(CC1)CCN(Cc1cccs1)c1ccccc1O2 8.41 µM
COc1ccc(C2=C(C(C)=O)Sc3nnc(-c4ccc(Cl)cc4)n3N2C(C)=O)cc1OC 3.76 µM
Cc1cc(NCc2ccco2)nc2cc(O)ccc12 6.68 µM
COc1cc(Br)c(C(C)NC(=O)c2cccc(Br)c2)cc1OC (configuration not stated) 2.11 µM
COc1ccc2c(CNCc3ccccc3OC)c(C(=O)O)n(Cc3ccc(F)cc3Cl)c2c1 15 µM
CCn1cc(C(=O)N[C@@H](CCSC)C(=O)NC(C)(C)CO)c(=O)c2cc3c(cc21)OCO3 2.99 µM
Cc1ccc(C(=O)Nc2cccc(NC(=O)c3ccc(C)c([N+](=O)[O-])c3)n2)cc1[N+](=O)[O-] 15 µM
CCOC(=O)c1c(CSC(=N)N)n(-c2ccc(C)cc2)c2cc(Br)c(OC(C)=O)cc12 5.96 µM
CCCCc1c(C)c(C#N)c2nc3ccccc3n2c1Nc1c(C)n(C)n(-c2ccccc2)c1=O 2.66 µM
Cc1sc(NC(=O)c2ccco2)c(C(c2cccnc2)N2CCC(C)CC2)c1C (configuration not stated) 5.31 µM
CC(C)CCN(CCC(C)C)CC(O)Cn1c2ccccc2c(=O)c2ccccc21 (configuration not stated) 1.88 µM
COc1ccc([C@@]2(C(C)C)ON(c3ccccc3C(F)(F)F)C2=O)cc1 4.22 µM
CC(NCc1ccccc1)c1ccccc1O (configuration not stated) 5.31 µM
COc1ccccc1CNC[C@@H]1C=C(C)[C@H](Cc2nc3c(C)cccc3[nH]2)C[C@H]1C(C)C 9.68 µM
CC1(c2ccccc2)N(Cc2ccccc2)C(=O)OC12CCN(Cc1cccnc1)CC2 (configuration not stated) 15.3 µM
Oc1c(CN2CCCC2)cc(COCc2ccccc2)c2cccnc12 6.68 µM
CC1CCCCN1S(=O)(=O)c1ccc(C(=O)Nc2ccccc2-c2nc3ccccc3[nH]2)cc1 (configuration not stated) 7.5 µM
